Data published in PubChem BioAssay (NCI).
About 83,000 compounds went through this panel and 20% of them were active in at least one assay; those are over-represented in the sample as a whole.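 How to read the values: 0–100, growth inhibition (40 = 60% inhibited); 0, no net growth; -100 to 0, cell death (-40 = 40% of starting cells died; -100 = all dead).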 Values without a mark were called inactive. Calls of active or inactive are those of the source. Rule for the calls: active = growth percent below 10; inactive = the rest.

How the values were obtained:
Assay in all cases: NCI-60 one-dose screen, 48 h (100 = growth as untreated, 0 = no growth, -100 = all killed)
Conditions in all cases: 10 µM unless noted
DU-145 prostate = system: DU-145 prostate
MALME-3M melanoma = system: MALME-3M melanoma
MDA-MB-231 breast = system: MDA-MB-231 breast
RXF 393 renal = system: RXF 393 renal
SF-268 CNS = system: SF-268 CNS
SF-295 CNS = system: SF-295 CNS
SF-539 CNS = system: SF-539 CNS
UACC-257 melanoma = system: UACC-257 melanoma
M14 melanoma = system: M14 melanoma
HCT-15 colon = system: HCT-15 colon
HT29 colon = system: HT29 colon
SNB-75 CNS = system: SNB-75 CNS
SNB-19 CNS = system: SNB-19 CNS
U251 CNS = system: U251 CNS
SK-MEL-5 melanoma = system: SK-MEL-5 melanoma
UACC-62 melanoma = system: UACC-62 melanoma
LOX IMVI melanoma = system: LOX IMVI melanoma
SK-MEL-28 melanoma = system: SK-MEL-28 melanoma
PC-3 prostate = system: PC-3 prostate

SMILES | growth (DU-145 prostate) | growth (MALME-3M melanoma) | growth (MDA-MB-231 breast) | growth (RXF 393 renal) | growth (SF-268 CNS) [%] | growth (SF-295 CNS) | growth (SF-539 CNS) | growth (UACC-257 melanoma) [%] | growth (M14 melanoma) | growth (HCT-15 colon) | growth (HT29 colon) | growth (SNB-75 CNS) [%] | growth (SNB-19 CNS) [%] | growth (U251 CNS) | growth (SK-MEL-5 melanoma) | growth (UACC-62 melanoma) | growth (LOX IMVI melanoma) | growth (SK-MEL-28 melanoma) | growth (PC-3 prostate)
C=C1C(=O)O[C@H]2[C@H]1CC/C(COC(=O)c1ccc(Br)cc1)=C\CC[C@@]1(C)O[C@@H]21 | -33.7% (active) | -54.1% (active) | -56% (active) | -86% (active) | 24.6 | 63.7% | -76.3% (active) | 50.3 | -22.8% (active) | -26.3% (active) | -51.8% (active) | 56 | 24 | 4.28% (active) | 8.33% (active) | -52.4% (active) | -94.6% (active) | -27% (active) | –
COc1ccc(C2CC(c3cc(Cl)c(C)cc3OC)=NN2c2ccc(S(N)(=O)=O)cc2)cc1OC (configuration not stated) | 106% | 101% | 84.6% | 77.7% | 90.1 | 123% | 103% | 87.2 | 81.8% | 75.9% | 78.7% | – | 101 | 78.4% | 84.6% | 65.1% | 77.9% | 108% | 52.3%
Cc1ccn2cc(Cc3cc(=O)oc4c3ccc3ccccc34)c(=O)nc2c1 | 110% | 99.8% | 97.6% | 106% | 94.8 | 96.1% | 93.7% | 86.3 | 96.8% | 97.4% | 87.8% | 81.4 | 103 | 102% | 100% | 96.6% | 98.6% | 100% | 104%
CCCOC(=O)c1ccc([N+](=O)[O-])o1 | 118% | 116% | 103% | 109% | 100 | 120% | 93.8% | 110 | 98.8% | 102% | 92.2% | 83.7 | 111 | 101% | 116% | 104% | 101% | 106% | 91.6%
O=C(Cn1c2ccccc2c2ccncc21)N/N=C/c1cc(O)c(O)c(O)c1 | 104% | 112% | 101% | 97.7% | 98.1 | 110% | 93.1% | 98.8 | 110% | 105% | 103% | 115 | 93.9 | 101% | 101% | 103% | 96.9% | 108% | 102%
CCCCNC(=O)Oc1ccc(/C(=C(/CC)Cc2ccccc2)c2ccc(OCCCN(C)C)cc2)cc1 | 89.2% | 93.4% | 78.9% | 70.7% | 77.8 | 94.9% | 88.5% | 104 | 81.8% | 57.7% | 15.4% | 75.5 | 90.7 | 68.9% | 84.5% | 106% | 59% | 95.9% | –
C=C1C(=O)O[C@H]2[C@H]1CC/C(CNC(=O)/C1=C/CC[C@@]3(C)O[C@H]3[C@H]3OC(=O)C(=C)[C@@H]3CC1)=C\CC[C@@]1(C)O[C@@H]21 | 105% | 104% | 102% | 99.3% | 98.5 | 97.6% | 95.6% | 79.9 | 95.2% | 93.7% | 95.4% | 86.3 | – | 94.2% | 97.2% | 85.1% | 88.2% | 96.2% | 99%
CC(=O)O[C@@H]1[C@@H](OC(C)=O)[C@H](OC(C)=O)CO[C@H]1Nc1cccc2ccccc12 | 100% | 86.9% | 89% | 105% | 83.1 | 94.5% | 90.2% | 103 | 99.6% | 94% | 84.2% | 93.9 | 105 | 105% | 103% | 97.2% | 88.8% | 110% | 90.8%
CC(=O)N1N=C(CCC(=O)c2nc3ccc([N+](=O)[O-])cc3[nH]2)OC1c1ccc(O)cc1 (configuration not stated) | 108% | 94.4% | 102% | 111% | 97.7 | 96.4% | 100% | 103 | 103% | 97.1% | 76.5% | 97.9 | 107 | 109% | 112% | 105% | 94.8% | 115% | 101%
CCn1c(SCC(=O)c2ccc(Br)cc2)nnc1-c1cc2c([nH]c3ccccc32)c(-c2cccc(O)c2)n1 | 85.3% | 64.6% | 75.4% | 1.81% (active) | 72.5 | 41.1% | 60.9% | 83.8 | 72.2% | 56.2% | 91.6% | 60.9 | 98.9 | 58.5% | 52.7% | 89.6% | 48.2% | 73.7% | 68.6%
CC(C)(C)C(=O)/C=c1/[nH]c(=O)/c(=C/c2ccccc2O)s1 | 78.6% | 66.4% | 58.1% | 62.7% | 61 | 60.6% | 60.1% | 82.1 | 30.4% | 33.8% | 72.2% | 66.5 | – | 27.8% | 42% | 58.3% | 40% | 69.6% | 53.4%
COc1cc2nc(C(=O)N3CCCCC3)cc(Nc3ccccc3)c2cc1OC | 92.8% | 116% | 88.6% | 101% | 84.2 | 96.3% | 95.5% | 108 | 116% | 102% | 104% | 97.5 | 104 | 102% | 95.6% | 104% | 94.9% | 110% | –
COC(=O)CCCNS(=O)(=O)c1cc(C(=O)Nc2ccc(NC(=O)c3cc(S(=O)(=O)NCCCC(=O)OC)c(O)c(O)c3O)cc2)c(O)c(O)c1O | 98.1% | 105% | 94.7% | 107% | 91.9 | 98.1% | 102% | 96.2 | 98.3% | 92.1% | 79.8% | 95.1 | 96.1 | 70.3% | 93.6% | 76.7% | 2.88% (active) | 110% | 83.3%
CC(C)(C)OC(=O)N1CCN(CCn2cc(C(F)(F)F)c3c(Cl)ncnc32)CC1 | 39.8% | 112% | 57.9% | 47% | 69.5 | 99.6% | 97.3% | 85.4 | 14% | 10.9% | 23.5% | 111 | – | 17.3% | 80% | 55.4% | -81% (active) | 52.8% | 8.61% (active)
O=C(Nc1ccc(F)cc1)Nc1ccc(Cl)c([N+](=O)[O-])c1 | 18.9% | 27.4% | 40% | 51.1% | 32.7 | 8.17% (active) | 36.2% | 34.9 | 24% | 11.1% | 13.6% | 46.7 | 21.5 | 15.5% | 22% | 15.9% | 9.41% (active) | 22.6% | 6.25% (active)
Nc1nc(Cl)c2c(C(F)(F)F)cn(CC3CCNCC3)c2n1 | 109% | 101% | 54.2% | 52.9% | 96.2 | 105% | 107% | 83.8 | 57.3% | 35.6% | 19.7% | 97.6 | 61.5 | 45% | 94.9% | 86.8% | -12.9% (active) | 83.6% | 93.2%
